Reference: publication PMC7862700, “An all-to-all approach to the identification of sequence-specific readers for epigenetic DNA modifications on cytosine”

Columns and labels:
Assay in all cases: DAPPL (digital affinity profiling via proximity ligation, sequencing); 10 mM Tris-HCl pH 7.5, 50 mM NaCl, 1 mM DTT, 4% glycerol, room temperature, 30 min; GST-TFs on glutathione beads, 16-mer random dsDNA library, 0.1% formaldehyde crosslink after washing; high values mean tight binding
Settings in all cases: protein: recombinant; tags: N-terminal GST; dsDNA, one strand shown
[1] = target: T1, FLI1 (Homo sapiens, UniProt Q01543 1-452)
T1 sequence: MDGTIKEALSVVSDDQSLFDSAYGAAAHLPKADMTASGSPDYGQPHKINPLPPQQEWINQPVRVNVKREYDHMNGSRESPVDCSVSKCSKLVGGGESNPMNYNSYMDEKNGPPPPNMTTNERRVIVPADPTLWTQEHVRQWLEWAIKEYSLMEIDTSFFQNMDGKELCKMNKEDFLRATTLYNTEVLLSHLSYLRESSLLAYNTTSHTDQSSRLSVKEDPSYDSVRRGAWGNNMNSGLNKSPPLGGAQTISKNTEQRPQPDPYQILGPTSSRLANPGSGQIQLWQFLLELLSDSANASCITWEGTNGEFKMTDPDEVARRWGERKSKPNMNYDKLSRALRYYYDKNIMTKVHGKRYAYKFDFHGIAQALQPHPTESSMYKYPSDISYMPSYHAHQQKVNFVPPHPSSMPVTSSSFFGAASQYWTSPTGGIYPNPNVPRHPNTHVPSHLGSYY
Outline: (§1)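 Binding signal is defined as a hexamer's read frequency for one factor over its frequency for the tag-only sample. To obtain reads, GST-fused human transcription factors were expressed in yeast, captured on glutathione beads, barcoded with DNA and pooled with that sample. Pools met 200 nmole of a 16-mer random double-stranded DNA library in Tris/NaCl/DTT/glycerol buffer for 30 min at room temperature before washing, 0.1% formaldehyde crosslinking, proximity ligation (BsaI/T4 ligase, 1 h, 37 °C), PCR and Illumina NextSeq500 sequencing.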

[2] = target: T2, ELK1 (Homo sapiens, UniProt P19419 1-428)
T2 sequence: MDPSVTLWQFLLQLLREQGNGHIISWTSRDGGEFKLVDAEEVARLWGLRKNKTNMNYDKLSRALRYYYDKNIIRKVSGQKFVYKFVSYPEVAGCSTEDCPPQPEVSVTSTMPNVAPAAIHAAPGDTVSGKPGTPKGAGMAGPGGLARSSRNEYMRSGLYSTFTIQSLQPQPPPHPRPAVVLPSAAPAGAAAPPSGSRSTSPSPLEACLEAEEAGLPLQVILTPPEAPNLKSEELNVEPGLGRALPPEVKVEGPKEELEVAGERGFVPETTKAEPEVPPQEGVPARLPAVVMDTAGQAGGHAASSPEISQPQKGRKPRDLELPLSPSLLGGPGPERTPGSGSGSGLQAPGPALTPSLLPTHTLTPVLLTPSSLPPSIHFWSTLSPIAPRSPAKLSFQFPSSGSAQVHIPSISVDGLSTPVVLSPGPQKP
Outline: as §1

[3] = target: T3, ERG (Homo sapiens, UniProt P11308 1-479)
T3 sequence: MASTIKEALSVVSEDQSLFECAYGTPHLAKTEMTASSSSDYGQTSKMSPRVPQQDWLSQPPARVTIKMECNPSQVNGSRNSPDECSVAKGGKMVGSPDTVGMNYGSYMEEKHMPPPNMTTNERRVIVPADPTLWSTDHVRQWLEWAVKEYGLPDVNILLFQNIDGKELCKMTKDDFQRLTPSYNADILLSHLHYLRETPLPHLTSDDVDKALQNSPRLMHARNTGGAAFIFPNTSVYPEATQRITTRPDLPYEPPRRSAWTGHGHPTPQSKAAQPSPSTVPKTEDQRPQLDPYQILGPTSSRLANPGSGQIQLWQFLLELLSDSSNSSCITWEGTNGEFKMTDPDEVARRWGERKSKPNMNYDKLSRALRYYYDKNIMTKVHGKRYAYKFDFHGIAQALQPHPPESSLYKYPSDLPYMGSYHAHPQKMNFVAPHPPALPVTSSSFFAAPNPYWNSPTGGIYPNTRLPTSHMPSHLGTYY
Outline: as §1

[4] = target: ELF1 (Homo sapiens, UniProt P32519 1-619)
Outline: as §1

[5] = target: SPI1 (Homo sapiens, UniProt P17947 1-270)
Outline: as §1

[6] = target: SPIB (Homo sapiens, UniProt Q01892 1-262)
Outline: as §1

[7] = target: T4, ELK3 (Homo sapiens, UniProt P41970 1-407)
T4 sequence: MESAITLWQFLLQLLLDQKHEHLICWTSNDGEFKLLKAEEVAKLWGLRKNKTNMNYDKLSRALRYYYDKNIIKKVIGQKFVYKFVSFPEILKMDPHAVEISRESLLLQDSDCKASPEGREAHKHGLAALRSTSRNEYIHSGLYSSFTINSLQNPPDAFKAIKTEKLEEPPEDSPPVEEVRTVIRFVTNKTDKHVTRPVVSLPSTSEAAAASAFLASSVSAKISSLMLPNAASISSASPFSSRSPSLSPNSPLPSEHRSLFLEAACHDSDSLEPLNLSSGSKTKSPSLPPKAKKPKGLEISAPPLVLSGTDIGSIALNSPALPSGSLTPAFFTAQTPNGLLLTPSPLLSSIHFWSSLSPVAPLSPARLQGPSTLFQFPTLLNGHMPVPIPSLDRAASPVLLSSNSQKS
Outline: as §1

[8] = target: T5, SPIC (Homo sapiens, UniProt Q8N5J4 1-248)
T5 sequence: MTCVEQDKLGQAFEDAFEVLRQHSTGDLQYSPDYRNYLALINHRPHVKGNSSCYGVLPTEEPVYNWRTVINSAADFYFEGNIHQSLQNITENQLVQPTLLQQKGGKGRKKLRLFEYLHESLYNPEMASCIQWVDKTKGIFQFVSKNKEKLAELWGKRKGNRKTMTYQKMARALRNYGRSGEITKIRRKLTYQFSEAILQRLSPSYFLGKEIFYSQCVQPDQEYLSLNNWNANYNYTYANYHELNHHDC
Outline: as §1

[9] = target: ELF4 (Homo sapiens, UniProt Q99607 1-663)
Outline: as §1

[10] = target: T6, ETV2 (Homo sapiens, UniProt O00321 1-342)
T6 sequence: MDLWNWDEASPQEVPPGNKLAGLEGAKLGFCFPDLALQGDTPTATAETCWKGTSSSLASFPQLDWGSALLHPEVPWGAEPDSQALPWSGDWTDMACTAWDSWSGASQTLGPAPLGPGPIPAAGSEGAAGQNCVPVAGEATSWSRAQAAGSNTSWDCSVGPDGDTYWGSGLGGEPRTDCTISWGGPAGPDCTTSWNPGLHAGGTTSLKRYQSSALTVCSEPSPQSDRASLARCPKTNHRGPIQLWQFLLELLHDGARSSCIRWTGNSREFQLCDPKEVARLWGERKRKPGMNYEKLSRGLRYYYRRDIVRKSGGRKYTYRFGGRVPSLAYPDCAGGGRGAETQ
Outline: as §1

[11] = target: T7, ELF3 (Homo sapiens, UniProt P78545 1-371)
T7 sequence: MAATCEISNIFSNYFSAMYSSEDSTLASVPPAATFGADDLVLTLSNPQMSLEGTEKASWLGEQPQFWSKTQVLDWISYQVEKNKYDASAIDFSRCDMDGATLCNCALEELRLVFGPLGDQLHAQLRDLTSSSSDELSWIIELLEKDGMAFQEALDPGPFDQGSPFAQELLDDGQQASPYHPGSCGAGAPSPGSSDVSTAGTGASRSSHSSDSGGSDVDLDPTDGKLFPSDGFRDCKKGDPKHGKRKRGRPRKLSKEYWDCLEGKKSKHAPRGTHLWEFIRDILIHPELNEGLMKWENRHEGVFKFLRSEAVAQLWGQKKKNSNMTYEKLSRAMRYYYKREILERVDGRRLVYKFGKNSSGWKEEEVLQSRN
Outline: as §1

[12] = target: ETV1 (Homo sapiens, UniProt P50549 1-477)
Outline: as §1

[13] = target: T8, ERF (Homo sapiens, UniProt P50548 1-548)
T8 sequence: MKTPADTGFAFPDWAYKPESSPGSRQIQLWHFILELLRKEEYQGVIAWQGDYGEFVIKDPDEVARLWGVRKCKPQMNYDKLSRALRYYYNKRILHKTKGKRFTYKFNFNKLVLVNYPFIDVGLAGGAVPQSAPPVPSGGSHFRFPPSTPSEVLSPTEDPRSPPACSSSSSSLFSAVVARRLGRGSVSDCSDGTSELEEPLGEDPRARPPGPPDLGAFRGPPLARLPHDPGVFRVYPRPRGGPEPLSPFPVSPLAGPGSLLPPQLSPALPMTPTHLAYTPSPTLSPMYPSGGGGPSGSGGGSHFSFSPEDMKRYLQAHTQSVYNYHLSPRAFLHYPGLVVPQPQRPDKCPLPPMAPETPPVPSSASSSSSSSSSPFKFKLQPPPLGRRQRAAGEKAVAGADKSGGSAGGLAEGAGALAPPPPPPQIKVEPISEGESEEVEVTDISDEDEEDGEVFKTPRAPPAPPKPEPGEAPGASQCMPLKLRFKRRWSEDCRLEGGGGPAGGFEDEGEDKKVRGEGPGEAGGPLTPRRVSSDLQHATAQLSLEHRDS
Outline: as §1

[14] = target: T9, ETV3L (Homo sapiens, UniProt Q6ZN32 1-361)
T9 sequence: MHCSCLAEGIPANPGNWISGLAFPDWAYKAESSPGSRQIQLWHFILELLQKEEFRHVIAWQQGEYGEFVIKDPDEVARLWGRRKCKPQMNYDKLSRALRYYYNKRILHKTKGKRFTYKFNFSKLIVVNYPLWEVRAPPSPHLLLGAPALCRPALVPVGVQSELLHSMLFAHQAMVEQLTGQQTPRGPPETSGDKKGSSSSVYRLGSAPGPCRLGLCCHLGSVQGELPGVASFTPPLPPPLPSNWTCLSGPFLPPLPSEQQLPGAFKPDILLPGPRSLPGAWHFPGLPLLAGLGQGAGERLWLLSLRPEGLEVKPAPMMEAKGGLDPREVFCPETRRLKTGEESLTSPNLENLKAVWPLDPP
Outline: as §1

[15] = target: T10, ETS2 (Homo sapiens, UniProt P15036 1-469)
T10 sequence: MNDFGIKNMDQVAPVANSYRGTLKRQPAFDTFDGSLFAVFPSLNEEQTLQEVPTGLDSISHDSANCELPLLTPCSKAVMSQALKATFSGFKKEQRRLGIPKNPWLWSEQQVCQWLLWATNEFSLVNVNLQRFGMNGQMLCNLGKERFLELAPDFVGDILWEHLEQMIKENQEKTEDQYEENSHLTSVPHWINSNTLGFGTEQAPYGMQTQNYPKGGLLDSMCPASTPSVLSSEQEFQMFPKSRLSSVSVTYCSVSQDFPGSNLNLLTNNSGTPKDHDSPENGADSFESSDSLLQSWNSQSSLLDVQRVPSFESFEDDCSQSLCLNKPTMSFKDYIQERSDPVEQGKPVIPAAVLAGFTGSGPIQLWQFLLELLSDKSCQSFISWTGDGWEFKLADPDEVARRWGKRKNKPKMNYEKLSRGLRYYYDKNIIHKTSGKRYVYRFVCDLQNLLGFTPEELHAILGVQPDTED
Outline: as §1

[16] = target: T11, ETV7 (Homo sapiens, UniProt Q9Y603 1-341)
T11 sequence: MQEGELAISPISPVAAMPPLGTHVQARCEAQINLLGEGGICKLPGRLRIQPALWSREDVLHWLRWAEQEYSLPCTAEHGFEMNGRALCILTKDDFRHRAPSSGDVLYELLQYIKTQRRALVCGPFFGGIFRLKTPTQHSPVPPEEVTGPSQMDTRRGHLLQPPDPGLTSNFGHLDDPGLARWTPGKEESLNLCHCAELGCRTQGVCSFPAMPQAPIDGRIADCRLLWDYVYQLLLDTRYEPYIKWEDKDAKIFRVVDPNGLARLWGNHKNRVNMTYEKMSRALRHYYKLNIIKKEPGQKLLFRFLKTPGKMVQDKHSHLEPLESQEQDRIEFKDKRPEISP
Outline: as §1

[17] = target: T12, ETV3 (Homo sapiens, UniProt P41162-2 1-143)
T12 sequence: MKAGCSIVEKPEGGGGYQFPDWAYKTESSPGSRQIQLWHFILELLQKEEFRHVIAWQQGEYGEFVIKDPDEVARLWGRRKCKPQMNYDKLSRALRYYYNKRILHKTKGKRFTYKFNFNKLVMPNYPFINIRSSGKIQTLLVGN
Outline: as §1

[18] = target: ETV6 (Homo sapiens, UniProt P41212 1-452)
Outline: as §1

Chain of SPIB (Q01892 whole entry): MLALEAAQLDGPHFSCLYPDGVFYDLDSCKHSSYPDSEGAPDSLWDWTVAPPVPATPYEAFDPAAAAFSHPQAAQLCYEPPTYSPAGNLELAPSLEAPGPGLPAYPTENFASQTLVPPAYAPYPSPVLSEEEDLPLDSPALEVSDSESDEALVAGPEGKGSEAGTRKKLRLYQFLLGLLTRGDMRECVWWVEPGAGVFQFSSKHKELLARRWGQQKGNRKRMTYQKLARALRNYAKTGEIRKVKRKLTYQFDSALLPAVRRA
Chain of ELF4 (Q99607 whole entry): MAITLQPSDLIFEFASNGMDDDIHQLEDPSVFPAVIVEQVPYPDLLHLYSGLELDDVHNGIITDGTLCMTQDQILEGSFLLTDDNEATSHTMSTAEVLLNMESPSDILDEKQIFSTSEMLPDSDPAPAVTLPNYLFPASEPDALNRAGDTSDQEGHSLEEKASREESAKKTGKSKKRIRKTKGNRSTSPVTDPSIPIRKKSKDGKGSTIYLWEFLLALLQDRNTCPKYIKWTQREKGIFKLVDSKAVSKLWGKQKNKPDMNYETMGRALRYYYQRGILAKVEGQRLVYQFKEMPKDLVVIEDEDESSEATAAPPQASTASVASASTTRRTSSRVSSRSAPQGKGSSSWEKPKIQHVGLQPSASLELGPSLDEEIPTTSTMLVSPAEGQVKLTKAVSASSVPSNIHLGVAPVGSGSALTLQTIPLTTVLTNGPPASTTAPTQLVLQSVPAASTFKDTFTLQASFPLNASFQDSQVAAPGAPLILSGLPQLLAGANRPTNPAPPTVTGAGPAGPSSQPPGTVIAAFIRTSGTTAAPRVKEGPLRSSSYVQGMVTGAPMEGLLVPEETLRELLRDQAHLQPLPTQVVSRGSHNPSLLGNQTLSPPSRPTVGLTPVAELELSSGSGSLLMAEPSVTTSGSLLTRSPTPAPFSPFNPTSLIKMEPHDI
Chain of ELF1 (P32519 whole entry): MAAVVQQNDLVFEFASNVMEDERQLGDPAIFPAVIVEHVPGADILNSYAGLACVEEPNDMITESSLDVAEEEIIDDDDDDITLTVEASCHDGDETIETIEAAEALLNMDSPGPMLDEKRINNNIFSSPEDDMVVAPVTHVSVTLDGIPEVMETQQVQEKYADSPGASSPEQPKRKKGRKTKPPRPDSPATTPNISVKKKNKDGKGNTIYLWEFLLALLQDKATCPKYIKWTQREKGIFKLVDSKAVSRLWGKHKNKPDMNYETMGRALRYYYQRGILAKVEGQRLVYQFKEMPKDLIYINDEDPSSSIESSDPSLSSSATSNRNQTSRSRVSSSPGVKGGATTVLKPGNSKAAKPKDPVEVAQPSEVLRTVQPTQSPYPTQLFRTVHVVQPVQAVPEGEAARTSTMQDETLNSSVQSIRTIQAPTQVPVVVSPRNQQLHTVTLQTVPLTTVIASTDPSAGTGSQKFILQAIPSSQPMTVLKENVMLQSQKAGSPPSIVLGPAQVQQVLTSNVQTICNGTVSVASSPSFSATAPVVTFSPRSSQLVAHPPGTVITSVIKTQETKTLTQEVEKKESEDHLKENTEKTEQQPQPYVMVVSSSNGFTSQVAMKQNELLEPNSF
Chain of ETV6 (P41212 whole entry): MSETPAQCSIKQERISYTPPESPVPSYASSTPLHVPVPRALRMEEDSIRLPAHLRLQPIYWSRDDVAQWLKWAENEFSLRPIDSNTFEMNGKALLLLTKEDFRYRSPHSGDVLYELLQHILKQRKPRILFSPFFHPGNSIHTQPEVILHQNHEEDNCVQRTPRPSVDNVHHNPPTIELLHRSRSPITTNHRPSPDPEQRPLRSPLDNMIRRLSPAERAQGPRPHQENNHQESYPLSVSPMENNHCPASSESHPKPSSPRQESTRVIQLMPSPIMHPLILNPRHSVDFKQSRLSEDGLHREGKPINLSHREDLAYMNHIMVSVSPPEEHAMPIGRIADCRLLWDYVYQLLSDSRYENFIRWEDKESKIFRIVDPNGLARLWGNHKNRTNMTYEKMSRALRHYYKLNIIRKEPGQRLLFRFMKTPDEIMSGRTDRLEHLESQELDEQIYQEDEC
Chain of ETV1 (P50549 whole entry): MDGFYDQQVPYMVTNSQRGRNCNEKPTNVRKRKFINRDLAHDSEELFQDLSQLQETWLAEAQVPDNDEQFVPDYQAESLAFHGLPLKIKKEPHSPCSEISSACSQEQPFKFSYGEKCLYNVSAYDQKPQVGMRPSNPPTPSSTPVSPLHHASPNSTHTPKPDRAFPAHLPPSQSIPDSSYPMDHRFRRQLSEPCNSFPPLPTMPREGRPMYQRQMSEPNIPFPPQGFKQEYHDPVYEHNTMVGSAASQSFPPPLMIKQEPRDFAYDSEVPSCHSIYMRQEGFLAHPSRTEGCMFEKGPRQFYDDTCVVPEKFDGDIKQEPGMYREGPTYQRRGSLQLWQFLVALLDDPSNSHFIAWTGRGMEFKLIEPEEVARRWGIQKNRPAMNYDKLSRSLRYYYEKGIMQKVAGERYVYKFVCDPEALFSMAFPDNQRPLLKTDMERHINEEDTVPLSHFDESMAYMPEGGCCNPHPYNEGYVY

Q: With TGATTG as the sequence, how does the binding signal [1] read?
A: 1.16 fold enrichment (6-mer frequency, TF over GST control)

Q: And the binding signal [2]?
A: 1.16 fold enrichment (6-mer frequency, TF over GST control)

Q: And the binding signal [3]?
A: 1.08 fold enrichment (6-mer frequency, TF over GST control)

Q: And the binding signal [4]?
A: 1.06 fold enrichment (6-mer frequency, TF over GST control)

Q: What about the binding signal [5] of the same sequence?
A: 1.04 fold enrichment (6-mer frequency, TF over GST control)

Q: And the binding signal [6]?
A: 1.09 fold enrichment (6-mer frequency, TF over GST control)

Q: What about the binding signal [7] of the same sequence?
A: 1.11 fold enrichment (6-mer frequency, TF over GST control)

Q: What about the binding signal [8] of the same sequence?
A: 1.05 fold enrichment (6-mer frequency, TF over GST control)

Q: And the binding signal [9]?
A: 1.02 fold enrichment (6-mer frequency, TF over GST control)

Q: What about the binding signal [10] of the same sequence?
A: 1.06 fold enrichment (6-mer frequency, TF over GST control)

Q: And the binding signal [11]?
A: 1.05 fold enrichment (6-mer frequency, TF over GST control)

Q: And the binding signal [12]?
A: 1.1 fold enrichment (6-mer frequency, TF over GST control)

Q: What about the binding signal [13] of the same sequence?
A: 1.13 fold enrichment (6-mer frequency, TF over GST control)

Q: And the binding signal [14]?
A: 1.09 fold enrichment (6-mer frequency, TF over GST control)

Q: What about the binding signal [15] of the same sequence?
A: 1.01 fold enrichment (6-mer frequency, TF over GST control)

Q: And the binding signal [16]?
A: 1.05 fold enrichment (6-mer frequency, TF over GST control)

Q: What about the binding signal [17] of the same sequence?
A: 1.05 fold enrichment (6-mer frequency, TF over GST control)

Q: What about the binding signal [18] of the same sequence?
A: 1.04 fold enrichment (6-mer frequency, TF over GST control)
